Screens deposited in PubChem by National Center for Advancing Translational Sciences (NCATS).
HepG2 viability = qHTS for Inhibitors of TGF-b: Cytotox Counterscreen | HepG2 CAGA-GFP viability, ATP luminescence, 18 h | Potency, µM (series often up to 46.1 µM), actives largely listed as cytotoxic | 0.76% of 410,000 active
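CellTiter-Glo luminescence gave cytotoxicity after 18 hours at 37 degrees C. The cells were HepG2 CAGA-GFP in 1% FBS DMEM, stimulated with 500 pg/mL TGF-beta after compound addition. %Activity was normalised to no-cell wells (complete cell-killing) and DMSO (no toxicity), and curves were fitted and classified.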
DT40 TDP1 no CPT = qHTS for Inhibitors of human tyrosyl-DNA phosphodiesterase 1 (TDP1): qHTS in cells in absence of CPT | DT40 Tdp1-/- hTDP1 cells, no CPT, ATP luminescence, 48 h | Potency, µM (top dose mostly 46.2 µM), most hits filed as inhibitors | 15% of 420,000 active; note: nearly all actives have a fitted effect of over 55% in size
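A cellular qHTS used chicken DT40 cells lacking endogenous Tdp1 but carrying stably transfected human TDP1. Compounds were applied without camptothecin, and cell growth kinetics were judged by ATP-dependent luminescence after ≥48 hr.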
DT40 TDP1 CPT = qHTS for Inhibitors of human tyrosyl-DNA phosphodiesterase 1 (TDP1): qHTS in cells in presence of CPT; Potency, µM (highest dose often 46.2 µM), actives largely listed as inhibitors; 12% of 420,000 active; AID 686979, 2013; chicken DT40 Tdp1-/-;hTDP1 cells + 20 nM CPT, ATP luminescence, 48 h; note: nearly all actives have a fitted effect of over 55% in size
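Chicken DT40 Tdp1-/- cells complemented with human TDP1, 400 cells/well, exposed to compounds plus 20 nM camptothecin for at least 48 h at 37 C; viability read as ATP content by CellTiter-Glo luminescence.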
HT1080NT lethal = qHTS for induction of synthetic lethality in tumor cells producing 2HG: qHTS for the HT-1080-NT fibrosarcoma cell line | Potency, µM (titrated, usually from 46.1 µM), actives largely listed as cytotoxic | 1.6% of 360,000 active | HT-1080-NT fibrosarcoma viability, CellTiter-Glo ATP luminescence, 48 h;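 note: NT is the 2HG producing partner of a matched IDH1 knockdown line; nearly all actives have a fitted effect of over 55% in size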
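HT-1080-NT fibrosarcoma cells (2HG-overproducing), 750 cells/well in RPMI with 5% FBS, dosed after 2 h and incubated 48 h at 37C. CellTiter-Glo luminescence normalized to DMSO and no-cell wells; concentration-response curves fitted and classed.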
HT1080 IDH1KD tx = qHTS for induction of synthetic lethality in tumor cells producing 2HG: qHTS for the HT-1080-IDH1KD cell line | HT-1080 IDH1 knockdown viability, ATP luminescence, 48 h | 2% of 360,000 active | Potency, µM (highest dose often 46.1 µM), most hits filed as cytotoxic | AID 686971, 2013
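Cytotoxicity counter-line: IDH1KD HT-1080, 48 h, CellTiter-Glo. Curves classed by r2, magnitude and activity.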
TGFb inhibitor = qHTS for Inhibitors of TGF-b | 1.2% of 410,000 active | HepG2 CAGA-GFP TGF-b/SMAD3 reporter, GFP fluorescence, 18 h; TGF-beta stimulated, 500 pg/mL final | AID 588855, 2011 | Potency, µM (highest dose often 46.1 µM), most hits filed as inhibitors; note: nearly all actives have a fitted effect of over 65% in size
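GFP signal (ex488/em500-530) from TGF-beta-stimulated HEPG2 CAGA-GFP cells, 500 pg/mL final, 18 h at 37 degrees C in DMEM plus 1% FBS, normalized to unstimulated and DMSO-stimulated controls.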
Numbers stand for hits; n = inactive; u = inconclusive; x = not tested or not shown; ! = not confirmed by another sample; [ ] = another dose, or the depositor's remark. Compounds with a hit are over-represented: about 17% of the library has one in this group of screens. Calls come from the whole dose curve; as a rule, active = well fitted curve in the direction sought with a large enough effect; inconclusive = small, poorly fitted or top-dose-only effect, or another doubt; inactive = no such curve, though single readings can be large; an effect the other way counts as inactive or inconclusive.

SMILES	HepG2 viability	DT40 TDP1 no CPT	DT40 TDP1 CPT	HT1080NT lethal	HT1080 IDH1KD tx	TGFb inhibitor
COc1ccc(OC)c(/C=N/NC(=O)c2c(C)nc3ccc(C)cn23)c1	n	u	u	n	n	n
Cc1ccc(S(=O)(=O)N(CC(=O)N2CCc3ccccc3C2)c2ccc(Cl)c(Cl)c2)cc1	n	u	u	n	n	n
CC(C)CCNC(=O)[C@H](Cc1ccccc1)N1Cc2ccccc2C1=O	n	n	u	n	n	n
O=C(NCCc1ccc(Cl)cc1)c1ccc2c(c1)N(Cc1c(F)cccc1Cl)C(=O)CS2	n	2.59µM	9.2µM	x	x	u
C#Cc1cccc(C(=O)N2CCCC(C(=O)c3ccc(OC)cc3C)C2)c1 (centres undefined)	n	n	n	n	n	n
CC1Cc2cc(S(=O)(=O)CCC(=O)Nc3ccc(F)cc3Cl)ccc2N1C(=O)C1CC1 (centres undefined)	n	13µM	23µM	x	x	n
CCOCCCn1c(SCC(=O)Nc2cc(C)ccc2C)nc2c(oc3ccccc32)c1=O	n	n	n	x	x	n
CCOc1ccc(NS(=O)(=O)c2ccc3c(c2)NC(=O)CCS3)cc1	n	12µM	u	x	x	n
Cc1ccc(S(=O)(=O)N2CCN(C(=O)COC(=O)/C=C/c3ccccc3)CC2)c(C)c1	n	n	16µM	n	n	n
O=C(Nc1ccc(OCCO)cc1)c1csc([C@@H]2O[C@H](CO)[C@H](O)[C@H](O)[C@H]2O)n1	n	n	n	n	n	n
Cc1ccc(S(=O)(=O)Cc2ccc(C(=O)N3CCN(c4cccc(Cl)c4)CC3)o2)cc1	n	0.65µM	0.65µM	x	x	u
Cc1cccc(-c2cc3nc4c(c(N5CCC6(CC5)OCCO6)n3n2)CCCC4)c1	n	n	n	n	u	n
COc1ccc(C(=O)COc2ccc3c(C)cc(=O)oc3c2)cc1	n	u	n	n	n	n
CCOc1ccc(C(C)(C)C)cc1S(=O)(=O)N1CC(C)OC(C)C1 (centres undefined)	n	u	u	n	n	n
O=C1C=C(NCc2ccccc2)CCC1	n	n	n	n	n	n
COc1ccc(NC(=O)CN2C(=O)COc3ccc(S(=O)(=O)N4CCCCCC4)cc32)cc1	n	16.4µM	4.61µM	n	n	n
COc1ccc(OC)c(-c2cc(C(=O)Nc3c(C)nn(Cc4ccccc4Cl)c3C)no2)c1	n	23.1µM	14.6µM	n	n	u
Nc1nnnn1CC(=O)N/N=C/c1cc([N+](=O)[O-])ccc1O	n	n	n	n	n	n
O=C(NCc1cccnc1)c1cc(Sc2ccc(F)cc2F)nc2ccccc12	n	20.6µM	23.1µM	n	n	n
CN(Cc1c(F)cccc1Cl)C(=O)c1cccc(S(=O)(=O)N2CCN(Cc3ccccc3)CC2)c1	n	u	21µM	n	n	u
CCOc1ccc(C(=O)N(Cc2cc(OC)c(OC)c(OC)c2)c2ccccn2)cc1	n	21µM	15µM	x	x	u
CC(C)C(=O)N(c1ccc2oc(=O)sc2c1)S(=O)(=O)c1ccccc1	n	u	u	u	u	n
COc1ccc(-c2cn(-c3ccccc3)c3[n+]2CCS3)cc1	n	2.3µM	2.3µM	u	13µM	u
CC(C)CCNC(=O)C1CC(=O)N(CCc2ccccc2)C1 (centres undefined)	n	n	n	n	n	n
CC(C)C[C@H]1CNC(=S)N1CC1CCCN1C[C@H](CC(C)C)N1C[C@H](Cc2ccccc2)N(CC2CCCCCC2)C1=S (some centres undefined)	n	23µM	u	n	n	n
SMILES	HepG2 viability	DT40 TDP1 no CPT	DT40 TDP1 CPT	HT1080NT lethal	HT1080 IDH1KD tx	TGFb inhibitor
CCC(Cn1nnc2ccccc2c1=O)NC(=O)Nc1cc(Cl)ccc1OC (centres undefined)	n	u	u	x	x	u
CCOc1ccc(C(=O)Nc2ccc3nc(N(CC)CC)cc(C)c3c2)cc1	n	u	18µM	x	x	u
CCN1CCN(Cc2c(O)ccc3cc(-c4ccc(OC)cc4)c(=O)oc23)CC1	n	u	u	x	x	n
Cc1cc(-c2ccc(C(C)C)c(S(=O)(=O)N3CCOc4ccccc43)c2)on1	n	18.4µM	u	n	n	u
COc1ccc(NC(=O)[C@@H]2CC=C[C@@H]3CCN(Cc4ccccc4)C(=O)[C@@H]32)cc1	n	u	u	n	n	u
Cc1ccc(-c2csc(C(C)(O)c3cccc(F)c3)n2)cc1C (centres undefined)	n	u	u	u	u	u
Cc1cc(NC(=O)NC2(C(F)(F)F)Oc3ccc(Cl)cc3O2)no1 (centres undefined)	n	18.4µM	18.4µM	u	10µM	n
COc1cc(/C=N/NC(=O)c2cccc3ccccc23)cc(OC)c1O	n	u	4.61µM	n	n	n
CN(Cc1ccccc1)c1nc2c(c(=O)n(C)c(=O)n2C)n1CCCc1ccccc1	n	16µM	23µM	n	n	n
CC(C)NC(=O)C1CCCN(S(=O)(=O)c2ccc3c(ccn3C)c2)C1 (centres undefined)	n	n	n	x	x	n
COc1ccc(Oc2c(C=O)c3ccccc3n2C)cc1	n	u	u	n	n	n
O=C(COc1ccc(Cl)cc1)OCC(=O)N1CCOCC1	n	n	n	n	n	n
O=C(Nc1cccc(C(F)(F)F)c1)c1cc2c(s1)-c1ccccc1OC2	n	n	n	u	n	n
CC(C)n1c(N2CCN(C(=O)NCc3ccccc3)CC2)nc2ccccc21	n	23µM	u	n	n	n
CCc1ccc(-c2nc(CS(=O)CC(=O)NCCc3ccc(C)cc3)c(C)o2)cc1 (centres undefined)	n	u	23µM	x	x	u
CCOc1ccc(CN2C(=O)c3ccccc3Sc3ccc(C(=O)NCc4ccc(C)cc4)cc32)cc1	n	n	n	x	x	n
COc1ccc(CN2C[C@@H](CO)O[C@@H](n3cnc4c(N5CCOCC5)ncnc43)C2)cc1	n	n	n	n	n	n
Cc1cc(NC(=O)CS(=O)c2cn(Cc3cccc(Cl)c3)c3ccccc23)no1 (centres undefined)	n	16µM	21µM	n	u	13µM
Nc1c(-c2nc(-c3cccs3)no2)nnn1-c1ccccc1Cl	n	u	u	x	x	n
NC[C@H]1O[C@H](O[C@H]2[C@H](O)[C@@H](O[C@H]3O[C@H](CO)[C@@H](O)[C@H](N)[C@H]3O)[C@H](N)C[C@@H]2N)[C@H](N)[C@@H](O)[C@@H]1O	x	n	u	x	x	x
